Measurements as given in PubChem BioAssay.
Calls of active or inactive are those of the source. Unless noted, the rule behind the calls is not given here.

Legend:
[1] = resazurin metabolic signal in HepG2 cells – cell-based, resazurin fluorescence, 24 h, PK04 Diversity Set, profiling panel (AID 1172); settings: HepG2 viability, higher = more signal; note: test concentration not given here
[2] = budding yeast growth changes without added modifier – OD600, strain BY4716, 24 h, basal condition, primary screen (AID 1173); settings: S. cerevisiae BY4716 growth, OD600, 24 h; higher = more signal, called active from +8 up or from −8 down
[3] = viability profiling in MM1S myeloma cells – cell-based, resazurin fluorescence, basal, 24 h, PK04 Diversity Set, profiling panel (AID 1174); settings: higher = more signal, called active from +8 up or from −8 down;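 note: MM1S multiple myeloma cell line; test concentration not given here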
[4] = target: Dihydroorotate dehydrogenase (quinone), mitochondrial (Plasmodium falciparum (isolate 3D7)) (UniProt Q08210); test: inhibition of P. falciparum DHODH – biochemical, C-terminal His tag, absorbance 600 nm, primary screen (AID 1175); settings: PfDHODH enzyme, DCIP absorbance 600 nm; higher = more signal, called active from +8 up or from −8 down;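 note: recombinant parasite enzyme with a five histidine tag at its C terminus; test concentration not given here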
Dihydroorotate dehydrogenase (quinone), mitochondrial (Plasmodium falciparum (isolate 3D7)), sequence (Q08210 whole entry, looked up): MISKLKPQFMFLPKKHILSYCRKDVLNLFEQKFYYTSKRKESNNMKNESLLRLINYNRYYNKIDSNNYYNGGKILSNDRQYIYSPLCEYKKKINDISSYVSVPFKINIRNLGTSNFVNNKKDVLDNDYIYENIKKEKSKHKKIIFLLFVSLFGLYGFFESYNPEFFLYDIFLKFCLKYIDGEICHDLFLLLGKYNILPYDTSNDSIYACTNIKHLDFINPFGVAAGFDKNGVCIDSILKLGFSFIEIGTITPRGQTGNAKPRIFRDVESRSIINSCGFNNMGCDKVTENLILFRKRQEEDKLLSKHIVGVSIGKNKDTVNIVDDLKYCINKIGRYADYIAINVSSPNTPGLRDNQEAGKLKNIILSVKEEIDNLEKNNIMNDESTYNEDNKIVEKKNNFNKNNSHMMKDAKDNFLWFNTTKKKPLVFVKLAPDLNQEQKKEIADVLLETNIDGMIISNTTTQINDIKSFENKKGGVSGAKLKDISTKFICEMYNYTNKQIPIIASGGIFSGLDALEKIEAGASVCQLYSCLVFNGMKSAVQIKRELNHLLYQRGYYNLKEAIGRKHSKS

[5] = inhibition of PAO1 biofilm formation – strain PAO1, LB-PBS medium, absorbance 600 nm, primary screen (AID 1176); note: test concentration not given here; settings: P. aeruginosa PAO1 growth/biofilm, A600, 12 h; higher = more signal
[6] = growth modulation of vineyard yeast isolate – strain RM11-1a, OD600, basal, 24 h, primary screen (AID 1177);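 note: cultures grown under basal conditions with no added stressor; test concentration not given here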; settings: S. cerevisiae RM11-1a growth, OD600, 24 h; higher = more signal, called active from +8 up or from −8 down
[7] = growth of efflux-deficient E. coli DRC39 – strain DRC39, OD650, 24 h, E. coli filamentation inducers, primary screen (AID 1178);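 note: growth measured as culture turbidity by optical density at 650 nm; test concentration not given here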; settings: E. coli DRC39 acrAB, higher = more signal, called active from +8 up or from −8 down
[8] = growth of efflux-deficient E. coli DRC39 – strain DRC39, OD650, 48 h, E. coli filamentation inducers, primary screen (AID 1179);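 note: screen aims at cell division blockers that make cells filament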; settings: E. coli DRC39 delta-acrAB growth, higher = more signal, called active from +8 up or from −8 down
[9] = viability profiling in RPMI8226 myeloma cells – cell-based, resazurin fluorescence, basal, 24 h, PK04 Diversity Set, profiling panel (AID 1180); settings: higher = more signal;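 note: RPMI8826 multiple myeloma cell line at 5000 cells per well; test concentration not given here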
[10] = target: E3 ubiquitin-protein ligase XIAP (Homo sapiens) (UniProt P98170); test: small molecules binding XIAP protein – biophysical, small-molecule microarray, fluorescence 635 nm, primary screen (AID 1181); settings: higher = more signal;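 note: score merges 667 nm emission and signal to noise over triplicate slides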
E3 ubiquitin-protein ligase XIAP (Homo sapiens), sequence (P98170 whole entry, looked up): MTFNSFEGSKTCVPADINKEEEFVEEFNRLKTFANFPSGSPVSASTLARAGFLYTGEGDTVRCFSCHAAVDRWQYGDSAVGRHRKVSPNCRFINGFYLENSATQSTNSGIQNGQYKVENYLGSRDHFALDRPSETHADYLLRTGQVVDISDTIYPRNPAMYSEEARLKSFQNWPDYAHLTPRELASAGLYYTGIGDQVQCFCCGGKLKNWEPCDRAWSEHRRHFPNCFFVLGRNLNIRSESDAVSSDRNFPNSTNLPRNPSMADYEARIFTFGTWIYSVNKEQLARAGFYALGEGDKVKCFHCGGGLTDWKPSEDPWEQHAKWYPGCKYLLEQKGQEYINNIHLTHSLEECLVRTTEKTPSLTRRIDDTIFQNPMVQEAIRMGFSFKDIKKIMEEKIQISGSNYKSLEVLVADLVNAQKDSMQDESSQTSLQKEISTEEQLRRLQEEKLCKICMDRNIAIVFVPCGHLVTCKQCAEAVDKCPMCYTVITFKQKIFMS

Row | SMILES | z-score [1] | z-score [2] | z-score [3] | composite z-score [4] | z-score [5] | z-score [6] | z-score [7] | z-score [8] | z-score [9] | composite z-score [10]
1 | C=CCOC(=O)[C@@H]1[C@H]2C(=O)O[C@H](c3ccccc3)[C@H](c3ccccc3)N2[C@H](c2ccc(OCCOC(=O)[C@H]3C[C@H]4C(=O)N5CCC[C@H]5C(=O)N4[C@H]3c3ccc(O)cc3)cc2)[C@@]12C(=O)Nc1ccc(I)cc12 | -0.91 | 0.148 (inactive) | 0.119 (inactive) | 1.01 (inactive) | 3.16 (inactive) | 1.27 (inactive) | 0.0092 (inactive) | -0.743 (inactive) | -0.432 | -0.02
2 | COCCOC(=O)N1C(=O)[C@@]2(c3cc(C#CCC(C(=O)OC)C(=O)OC)ccc31)[C@H](C(=O)Nc1nc3ccccc3s1)[C@H]1C(=O)O[C@H](c3ccccc3)[C@H](c3ccccc3)N1[C@@H]2c1ccccc1OCCO | -0.397 | 1.3 (inactive) | -1.38 (inactive) | -0.715 (inactive) | 2.96 (inactive) | 2.8 (inactive) | 0.0871 (inactive) | 0.642 (inactive) | -0.39 | 0.109
3 | CCCC[C@H]1OB(O)C[C@H]2C1=C(COC)C[C@H]1C(=O)N(C)C(=O)[C@H]12 | -0.627 | -1.56 (inactive) | -0.227 (inactive) | -0.682 (inactive) | 0.118 (inactive) | -1.11 (inactive) | -0.748 (inactive) | -0.595 (inactive) | -0.45 | 0.144
4 | CCCCC(CC)C(O)C1C=CC2C(=O)N(Cc3ccccc3)C(=O)C2N1n1cnnc1 (stereo not given) | -0.661 | 0.374 (inactive) | -0.763 (inactive) | -0.495 (inactive) | -0.445 (inactive) | -0.666 (inactive) | -1.03 (inactive) | -1.46 (inactive) | -1.01 | 0.0228
5 | O=C1C2C=CC(C(O)CCc3ccccc3)N(Nc3ccccc3F)C2C(=O)N1c1ccccc1 (stereo not given) | 0.0011 | 0.14 (inactive) | 0.209 (inactive) | -0.442 (inactive) | 0.0083 (inactive) | -0.253 (inactive) | -0.837 (inactive) | 0.0277 (inactive) | 0.799 | 0.272
6 | COCCOC(=O)N1C(=O)[C@@]2(c3ccccc31)[C@H](c1ccccc1OCCO)N1[C@H](c3ccccc3)[C@H](c3ccccc3)OC(=O)[C@H]1[C@@H]2C(=O)N1CCN(c2ncccn2)CC1 | -0.0332 | 2.64 (inactive) | -1.39 (inactive) | -0.539 (inactive) | 3.61 (inactive) | 3.08 (inactive) | -0.233 (inactive) | 0.176 (inactive) | -0.862 | -0.16
7 | C=C(CCCC)/C(=C/C[C@@H](OC(=O)c1ccncc1)c1ccc(OCCO)cc1)c1cc(C(=O)OC)ccc1OC | 0.691 | 1.1 (inactive) | 0.234 (inactive) | -0.265 (inactive) | -0.39 (inactive) | 0.826 (inactive) | 0.885 (inactive) | 0.868 (inactive) | 0.572 | -0.141
8 | C=CCNC(=O)[C@H]1[C@@H]2C(=O)O[C@@H](c3ccccc3)[C@@H](c3ccccc3)N2[C@@H](c2ccccc2OCCO)[C@]12C(=O)Nc1ccc(C#CCCO)cc12 | -0.349 | 1.22 (inactive) | -0.942 (inactive) | 2.6 (inactive) | 0.462 (inactive) | 2.33 (inactive) | -0.393 (inactive) | -0.445 (inactive) | -0.969 | 1.02
9 | C=C(COC)/C(=C/C[C@@H](OC(C)=O)c1ccc(OCCO)cc1)c1cnc2ccccc2c1 | 0.638 | -1.39 (inactive) | 0.748 (inactive) | -5.97 (inactive) | -0.128 (inactive) | -1.49 (inactive) | 1.06 (inactive) | 0.968 (inactive) | 0.371 | 0.241
10 | C=CCC(OC(C)=O)[C@@H]1[C@@H](N(Cc2ccc(-c3ccccc3)cc2)C(=O)c2ccc(-c3ccccc3)cc2)c2cc(OCCCO)ccc2N1C(=O)Cc1ccc2ccccc2c1 (stereo not given in full) | 0.289 | 0.274 (inactive) | 0.7 (inactive) | -0.0366 (inactive) | 0.526 (inactive) | -0.357 (inactive) | -0.433 (inactive) | -0.5 (inactive) | 0.465 | 0.225
11 | C=CC(=C)[C@H]1Oc2ccccc2S(=O)(=O)N2CCC[C@@H]12 | -0.702 | -3 (inactive) | -0.205 (inactive) | 0.742 (inactive) | -0.389 (inactive) | -0.377 (inactive) | -0.553 (inactive) | -0.84 (inactive) | -0.973 | -0.02
12 | CCC(CC)C(O)C1C=CC2C(=O)NC(=O)C2N1Nc1ccc(Cl)cc1Cl (stereo not given) | -1.82 | -3.65 (inactive) | -1.46 (inactive) | 0.925 (inactive) | 1.26 (inactive) | 1.27 (inactive) | -0.682 (inactive) | -0.459 (inactive) | -1.52 | 0.0187
13 | COc1ccc(-c2cc3c(c(-c4ccc(Oc5ccccc5)cc4)n2)[Si](C(C)C)(C(C)C)OC3)cn1 | -1.05 | 1.07 (inactive) | -0.29 (inactive) | 0.568 (inactive) | -0.0391 (inactive) | 1.24 (inactive) | -0.794 (inactive) | -0.973 (inactive) | -0.698 | -0.0326
14 | CC(C)N1C(=O)C[C@@](C(=O)NCC(F)(F)F)(c2ccc([N+](=O)[O-])cc2)[C@H]1c1ccc(CO)cc1 | -0.228 | -0.957 (inactive) | 1.26 (inactive) | -0.297 (inactive) | 0.255 (inactive) | -1.09 (inactive) | 0.818 (inactive) | 0.629 (inactive) | 0.939 | -0.0448
15 | C=CCOC(=O)[C@H]1[C@@H]2C(=O)O[C@@H](c3ccccc3)[C@@H](c3ccccc3)N2[C@@H](c2ccc(OCCOC(=O)[C@H]3C[C@H]4C(=O)N[C@@H](CCCCNC(C)=O)C(=O)N4[C@H]3c3ccc(O)cc3)cc2)[C@]12C(=O)Nc1ccc(I)cc12 | 0.452 | -0.371 (inactive) | -1.18 (inactive) | -0.325 (inactive) | 1.14 (inactive) | 1.38 (inactive) | -1.83 (inactive) | -1.16 (inactive) | -0.745 | -0.0784
16 | NC(=O)NCC#Cc1ccc2c(c1)[C@]1(C(=O)N2)[C@H](C(N)=O)[C@H]2C(=O)O[C@H](c3ccccc3)[C@H](c3ccccc3)N2[C@@H]1c1ccc(O)cc1 | 0.584 | -0.911 (inactive) | 0.204 (inactive) | -0.405 (inactive) | -0.212 (inactive) | -0.732 (inactive) | 0.0883 (inactive) | -0.612 (inactive) | -0.0275 | 0.156
17 | N#Cc1ccc(NN2C(C(O)C(c3ccccc3)c3ccccc3)C=CC3C(=O)N(c4ccccc4)C(=O)C32)cc1 (stereo not given) | -0.554 | 0.551 (inactive) | -1.17 (inactive) | 0.0998 (inactive) | 0.35 (inactive) | 0.826 (inactive) | -0.135 (inactive) | 0.832 (inactive) | 0.0951 | 0.0849
18 | C=CC[C@]1(C(=O)NCCCOC)N=C(c2ccc(OCCCO)cc2)O[C@H]1c1ccccc1CN=[N+]=[N-] | 0.127 | -0.024 (inactive) | -0.266 (inactive) | -0.339 (inactive) | 0.978 (inactive) | -0.755 (inactive) | -0.161 (inactive) | -0.347 (inactive) | -0.257 | -0.0134
19 | CCOC(=O)C1=CC[C@@H](c2ccccc2)N(S(=O)(=O)c2ccc(C)cc2)[C@H]1c1ccccc1C | 1.81 | 0.786 (inactive) | 0.336 (inactive) | -0.494 (inactive) | -0.377 (inactive) | -0.59 (inactive) | -0.502 (inactive) | 0.3 (inactive) | 0.686 | -0.0239
20 | [N-]=[N+]=Nc1ccccc1[C@@H]1OC(c2ccc(OCCCO)cc2)=N[C@]1(CCS(=O)(=O)c1ccccc1)C(N)=O | 0.396 | -0.0185 (inactive) | -0.706 (inactive) | 0.796 (inactive) | -0.291 (inactive) | -0.0594 (inactive) | 0.326 (inactive) | -0.397 (inactive) | -0.699 | 0.0975
21 | COc1cc2c(cc1O)C(c1cccs1)N(C)CC2 (stereo not given) | -0.493 | 1.11 (inactive) | -1.55 (inactive) | -8.08 (active) | 0.282 (inactive) | -0.225 (inactive) | 0.34 (inactive) | 0.597 (inactive) | -0.468 | 0.0682
22 | O[C@@H](Cc1ccccc1)[C@H]1C2C=CCCC=C2CN1Cc1cccc(Cl)c1 (stereo not given in full) | 0.318 | -4.3 (inactive) | -0.686 (inactive) | -0.255 (inactive) | 1.27 (inactive) | -0.068 (inactive) | 0.779 (inactive) | 0.73 (inactive) | -0.0704 | -0.365
23 | CC(C)C[C@@H]1NC(=O)[C@H](C(C)C)NC(=O)[C@@]23C(=O)N[C@@H](Cc4ccccc4)C2[C@H](C)[C@@]2(C)O[C@H]2C3/C=C/CC/C=C/CNC1=O (stereo not given in full) | 0.233 | -0.399 (inactive) | -0.0691 (inactive) | -0.313 (inactive) | 0.956 (inactive) | 0.388 (inactive) | 1.04 (inactive) | 0.408 (inactive) | 0.628 | -0.243
24 | C=CCC(OC(C)=O)[C@@H]1[C@@H](N(Cc2ccc(-c3ccccc3)cc2)C(=O)Cc2ccc(OC)cc2)c2cc(OCCCO)ccc2N1C(=O)Cc1ccc2ccccc2c1 (stereo not given in full) | -0.978 | -0.34 (inactive) | -0.541 (inactive) | 0.0513 (inactive) | 0.562 (inactive) | -0.726 (inactive) | -0.39 (inactive) | -0.851 (inactive) | -0.798 | 0.098
25 | CCCC[C@@H]1C[C@H]1[C@@H](NC(=O)c1ccco1)c1ccc(-c2ccccc2)cc1 | -0.9 | 1.22 (inactive) | -1.52 (inactive) | -3.3 (inactive) | 2.16 (inactive) | 0.505 (inactive) | -1.05 (inactive) | -1.2 (inactive) | -1.29 | 0.773
